# Source: the supplement of paper PMC10849652
# The full data set covers some 7,900 targets. This sample favours those with a hit. About 0.6% of all pairs of compound and target were hits. A number with no mark means an inactive call.
# Columns and labels:
# Experiment in all cases: log2 fold change, soluble protein after heating vs DMSO (PISA); higher = thermal stabilisation; K562 cells, 10 uM, 30 min; active = over 0.2 and 3.5 SD of the protein, either way, in both replicates (recomputed)
# bafetinib = compound: Cc1ccc(NC(=O)c2ccc(CN3CC[C@H](N(C)C)C3)c(C(F)(F)F)c2)cc1Nc1nccc(-c2cncnc2)n1 [bafetinib]
# Procedure, shortened: (§1)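 K562 cells (2×10^6 cells/mL) were treated with 10 μM compound for 30 min, and aliquots were heated for 3 min over 48°C-58°C. Pooled aliquots were extracted in PBS with 0.5% NP-40 at 4°C, and the supernatant after 21,000xg for 90 min was measured by TMTpro 16plex LC-MS/MS with channel sums equalised. Reported thermal stability, relative to control samples and from duplicates, is a log2 fold change.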
# [1] = compound: Cc1cccc(CC(=O)N2CCc3c2ccc(-c2cn(C)c4ncnc(N)c24)c3F)n1
# Procedure, shortened: as §1
# nilotinib = compound: Cc1cn(-c2cc(NC(=O)c3ccc(C)c(Nc4nccc(-c5cccnc5)n4)c3)cc(C(F)(F)F)c2)cn1 [nilotinib]
# Procedure, shortened: as §1
# [2] = compound: Cc1nc(Nc2n[nH]c3c2CN(C(=O)N[C@H](CN(C)C)c2ccccc2)C3(C)C)c2sccc2n1
# Procedure, shortened: as §1
# dasatinib = compound: Cc1nc(Nc2ncc(C(=O)Nc3c(C)cccc3Cl)s2)cc(N2CCN(CCO)CC2)n1 [dasatinib]
# Procedure, shortened: as §1
# [3] = compound: Cc1ncc(-c2ccnc(Nc3ccc(S(C)(=O)=O)cc3)n2)n1C(C)C
# Procedure, shortened: as §1
# [4] = compound: Cn1cc(-c2ccc3c(c2)CCN3C(=O)Cc2cccc(C(F)(F)F)c2)c2c(N)ncnc21
# Procedure, shortened: as §1
# [5] = compound: Cn1cc(-c2ccc3nnc(C(F)(F)c4ccc5ncccc5c4)n3n2)cn1
# Procedure, shortened: as §1
# tipifarnib = compound: Cn1cncc1[C@@](N)(c1ccc(Cl)cc1)c1ccc2c(c1)c(-c1cccc(Cl)c1)cc(=O)n2C [tipifarnib]
# Procedure, shortened: as §1
# mubritinib = compound: FC(F)(F)c1ccc(/C=C/c2nc(COc3ccc(CCCCn4ccnn4)cc3)co2)cc1 [mubritinib]
# Procedure, shortened: as §1
# Sequence of UniProt Q99805 (Q99805 whole entry, looked up): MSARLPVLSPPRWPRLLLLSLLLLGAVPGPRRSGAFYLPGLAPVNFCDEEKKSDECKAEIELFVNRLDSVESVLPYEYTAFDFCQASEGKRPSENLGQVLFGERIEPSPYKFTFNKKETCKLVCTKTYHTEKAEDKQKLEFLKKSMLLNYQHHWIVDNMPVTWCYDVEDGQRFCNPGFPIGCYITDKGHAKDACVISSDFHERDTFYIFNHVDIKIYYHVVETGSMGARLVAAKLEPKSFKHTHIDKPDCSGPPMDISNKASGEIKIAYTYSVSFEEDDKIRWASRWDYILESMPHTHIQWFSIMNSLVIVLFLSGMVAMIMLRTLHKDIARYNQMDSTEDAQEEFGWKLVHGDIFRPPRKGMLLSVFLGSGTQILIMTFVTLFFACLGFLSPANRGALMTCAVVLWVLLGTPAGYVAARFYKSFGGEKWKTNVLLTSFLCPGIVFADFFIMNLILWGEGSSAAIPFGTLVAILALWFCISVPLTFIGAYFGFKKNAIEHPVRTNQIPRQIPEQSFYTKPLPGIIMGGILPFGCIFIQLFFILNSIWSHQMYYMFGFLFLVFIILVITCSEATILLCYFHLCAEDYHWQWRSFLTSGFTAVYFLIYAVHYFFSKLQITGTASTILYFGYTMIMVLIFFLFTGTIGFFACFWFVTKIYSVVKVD
# Sequence of UniProt Q8WVK2 (Q8WVK2 whole entry, looked up): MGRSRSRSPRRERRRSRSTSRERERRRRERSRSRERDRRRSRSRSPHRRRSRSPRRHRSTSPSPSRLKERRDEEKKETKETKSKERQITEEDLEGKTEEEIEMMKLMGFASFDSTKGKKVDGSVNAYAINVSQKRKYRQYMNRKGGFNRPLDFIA
# Sequence of UniProt O60749 (O60749 whole entry, looked up): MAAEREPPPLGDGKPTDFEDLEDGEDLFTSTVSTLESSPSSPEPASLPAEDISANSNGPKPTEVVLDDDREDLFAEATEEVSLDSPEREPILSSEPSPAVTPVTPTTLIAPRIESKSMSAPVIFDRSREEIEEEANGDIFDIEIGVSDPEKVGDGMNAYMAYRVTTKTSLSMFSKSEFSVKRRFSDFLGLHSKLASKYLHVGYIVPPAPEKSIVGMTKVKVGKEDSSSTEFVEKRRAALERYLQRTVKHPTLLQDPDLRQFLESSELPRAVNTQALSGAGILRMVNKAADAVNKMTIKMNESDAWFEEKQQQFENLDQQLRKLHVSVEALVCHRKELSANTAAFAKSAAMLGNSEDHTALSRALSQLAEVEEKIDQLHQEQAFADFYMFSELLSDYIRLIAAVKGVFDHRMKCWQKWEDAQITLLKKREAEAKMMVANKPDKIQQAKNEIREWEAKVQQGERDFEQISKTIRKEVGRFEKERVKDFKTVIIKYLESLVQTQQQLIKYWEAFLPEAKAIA
# Sequence of UniProt Q86VP1 (Q86VP1 whole entry, looked up): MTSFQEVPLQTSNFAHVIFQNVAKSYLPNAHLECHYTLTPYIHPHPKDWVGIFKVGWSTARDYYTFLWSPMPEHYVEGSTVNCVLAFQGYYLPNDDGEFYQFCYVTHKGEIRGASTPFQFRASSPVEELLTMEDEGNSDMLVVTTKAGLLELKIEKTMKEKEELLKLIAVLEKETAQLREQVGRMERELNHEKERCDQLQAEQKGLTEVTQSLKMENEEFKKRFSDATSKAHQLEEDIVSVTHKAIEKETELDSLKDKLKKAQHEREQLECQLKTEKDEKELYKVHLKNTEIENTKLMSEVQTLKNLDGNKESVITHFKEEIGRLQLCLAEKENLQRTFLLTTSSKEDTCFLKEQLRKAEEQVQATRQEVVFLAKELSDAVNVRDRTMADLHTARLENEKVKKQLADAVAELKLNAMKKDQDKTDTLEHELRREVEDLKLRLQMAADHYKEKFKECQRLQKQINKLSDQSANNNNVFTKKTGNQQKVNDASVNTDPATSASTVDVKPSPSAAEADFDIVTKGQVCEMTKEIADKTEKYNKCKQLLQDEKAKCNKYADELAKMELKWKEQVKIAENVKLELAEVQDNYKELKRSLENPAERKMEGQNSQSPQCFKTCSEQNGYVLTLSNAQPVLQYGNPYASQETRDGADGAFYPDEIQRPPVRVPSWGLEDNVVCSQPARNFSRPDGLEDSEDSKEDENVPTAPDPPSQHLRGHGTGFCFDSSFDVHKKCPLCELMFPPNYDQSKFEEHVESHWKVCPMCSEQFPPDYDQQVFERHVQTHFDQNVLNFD
# Sequence of UniProt Q02447 (Q02447 whole entry, looked up): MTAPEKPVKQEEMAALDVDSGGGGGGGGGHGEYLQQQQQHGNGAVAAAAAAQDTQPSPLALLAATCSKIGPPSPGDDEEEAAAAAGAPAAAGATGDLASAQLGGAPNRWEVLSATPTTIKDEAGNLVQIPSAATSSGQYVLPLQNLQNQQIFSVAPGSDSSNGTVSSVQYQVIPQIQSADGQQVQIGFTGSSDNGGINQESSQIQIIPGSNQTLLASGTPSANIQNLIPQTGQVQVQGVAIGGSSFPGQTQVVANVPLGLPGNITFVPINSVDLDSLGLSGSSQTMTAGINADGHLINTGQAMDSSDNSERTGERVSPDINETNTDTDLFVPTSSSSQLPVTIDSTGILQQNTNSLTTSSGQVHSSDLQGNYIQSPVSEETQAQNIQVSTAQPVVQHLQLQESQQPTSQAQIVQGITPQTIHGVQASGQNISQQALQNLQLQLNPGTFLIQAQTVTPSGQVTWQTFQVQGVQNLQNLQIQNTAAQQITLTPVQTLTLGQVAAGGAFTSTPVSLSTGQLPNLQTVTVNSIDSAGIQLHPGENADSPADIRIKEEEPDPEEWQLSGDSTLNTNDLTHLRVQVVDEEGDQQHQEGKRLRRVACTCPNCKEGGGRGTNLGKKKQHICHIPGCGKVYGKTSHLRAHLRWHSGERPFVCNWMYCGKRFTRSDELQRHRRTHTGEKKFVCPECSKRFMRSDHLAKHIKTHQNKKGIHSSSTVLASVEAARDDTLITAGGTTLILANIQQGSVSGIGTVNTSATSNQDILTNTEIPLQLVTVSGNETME
# Sequence of UniProt Q8NEF9 (Q8NEF9 whole entry, looked up): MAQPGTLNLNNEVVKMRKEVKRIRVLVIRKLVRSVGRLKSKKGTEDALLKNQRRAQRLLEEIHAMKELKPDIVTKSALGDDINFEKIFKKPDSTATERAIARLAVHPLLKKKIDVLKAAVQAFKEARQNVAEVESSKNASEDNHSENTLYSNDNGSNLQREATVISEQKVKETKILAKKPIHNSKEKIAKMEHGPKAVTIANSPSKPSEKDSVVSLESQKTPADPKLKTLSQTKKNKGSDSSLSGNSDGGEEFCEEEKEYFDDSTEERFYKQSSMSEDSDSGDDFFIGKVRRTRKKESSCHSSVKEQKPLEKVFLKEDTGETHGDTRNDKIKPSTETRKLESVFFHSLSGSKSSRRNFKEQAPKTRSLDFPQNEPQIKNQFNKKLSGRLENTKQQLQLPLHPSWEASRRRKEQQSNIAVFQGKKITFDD
# Sequence of UniProt Q86UE8 (Q86UE8 whole entry, looked up): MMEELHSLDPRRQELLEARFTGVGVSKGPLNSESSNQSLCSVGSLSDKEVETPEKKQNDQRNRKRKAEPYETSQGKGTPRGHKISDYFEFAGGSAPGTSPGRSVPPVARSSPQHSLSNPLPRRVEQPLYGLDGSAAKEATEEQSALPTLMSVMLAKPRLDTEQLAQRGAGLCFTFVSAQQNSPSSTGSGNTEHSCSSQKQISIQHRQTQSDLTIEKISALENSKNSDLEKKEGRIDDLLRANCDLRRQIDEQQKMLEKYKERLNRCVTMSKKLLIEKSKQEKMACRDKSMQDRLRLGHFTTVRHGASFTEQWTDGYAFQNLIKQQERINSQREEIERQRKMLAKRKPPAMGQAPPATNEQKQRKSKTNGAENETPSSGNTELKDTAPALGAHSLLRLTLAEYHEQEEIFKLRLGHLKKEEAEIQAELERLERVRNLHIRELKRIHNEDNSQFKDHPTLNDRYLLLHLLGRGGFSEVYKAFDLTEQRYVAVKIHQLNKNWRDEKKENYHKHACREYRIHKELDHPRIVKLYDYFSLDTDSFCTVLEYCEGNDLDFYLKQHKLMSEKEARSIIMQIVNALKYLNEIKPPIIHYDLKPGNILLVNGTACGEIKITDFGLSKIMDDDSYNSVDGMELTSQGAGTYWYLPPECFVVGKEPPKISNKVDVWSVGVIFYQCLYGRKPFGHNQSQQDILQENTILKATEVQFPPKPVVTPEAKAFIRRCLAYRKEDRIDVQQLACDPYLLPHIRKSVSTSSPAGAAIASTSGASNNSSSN
# Sequence of UniProt Q92844 (Q92844 whole entry, looked up): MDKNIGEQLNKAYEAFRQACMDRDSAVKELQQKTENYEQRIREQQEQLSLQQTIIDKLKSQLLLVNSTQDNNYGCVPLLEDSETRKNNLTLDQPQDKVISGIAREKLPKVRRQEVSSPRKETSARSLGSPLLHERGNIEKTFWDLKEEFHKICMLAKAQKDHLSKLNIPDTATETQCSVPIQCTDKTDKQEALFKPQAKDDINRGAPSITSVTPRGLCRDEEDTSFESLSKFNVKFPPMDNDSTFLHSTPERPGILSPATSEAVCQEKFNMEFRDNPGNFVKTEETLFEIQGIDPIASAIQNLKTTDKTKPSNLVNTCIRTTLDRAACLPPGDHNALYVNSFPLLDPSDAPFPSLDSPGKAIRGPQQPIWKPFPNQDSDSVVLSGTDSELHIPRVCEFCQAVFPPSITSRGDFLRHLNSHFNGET
# Sequence of UniProt Q16629 (Q16629 whole entry, looked up): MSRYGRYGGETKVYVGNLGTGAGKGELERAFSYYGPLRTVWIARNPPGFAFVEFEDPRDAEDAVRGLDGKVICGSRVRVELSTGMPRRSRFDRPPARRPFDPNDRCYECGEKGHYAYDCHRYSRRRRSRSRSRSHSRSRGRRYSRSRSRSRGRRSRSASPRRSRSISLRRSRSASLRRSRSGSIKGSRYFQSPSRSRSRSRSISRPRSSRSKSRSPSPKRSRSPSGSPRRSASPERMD
# Sequence of UniProt P62318 (P62318 whole entry, looked up): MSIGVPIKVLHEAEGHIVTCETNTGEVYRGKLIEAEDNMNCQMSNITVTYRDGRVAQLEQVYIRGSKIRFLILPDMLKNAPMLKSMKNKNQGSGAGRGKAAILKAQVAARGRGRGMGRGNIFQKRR
# Sequence of UniProt Q8N5G0 (Q8N5G0 whole entry, looked up): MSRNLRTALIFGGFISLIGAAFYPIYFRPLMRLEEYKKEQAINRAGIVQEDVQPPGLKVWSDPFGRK
Target,log2 fold change (bafetinib),log2 fold change [1],log2 fold change (nilotinib),log2 fold change [2],log2 fold change (dasatinib),log2 fold change [3],log2 fold change [4],log2 fold change [5],log2 fold change (tipifarnib),log2 fold change (mubritinib)
SLIRP (UniProt Q9GZT3),-0.156,-0.099,0.118,-0.027,-0.134,-0.073,0.131,0.075,0.031,-0.044
SNX2 (UniProt O60749),-0.153,0.088,-0.168,0,-0.134,-0.275,0.101,0.021,-0.056,0.044
SPECC1 (UniProt Q5M775),-0.102,-0.1,-0.108,-0.133,-0.067,0.063,-0.035,0.089,0.028,0.044
SNRPD3 (UniProt P62318),0.013,-0.077,0.034,0.077,0.08,0.107,-0.097,-0.06,0.024,0.011
STIM1 (UniProt Q13586),-0.143,0,0.002,-0.01,-0.006,-0.025,0.028,0.01,0.012,0.016
STK39 (UniProt Q9UEW8),-0.09,0,-0.076,-0.028,-0.108,-0.016,-0.008,-0.032,-0.031,-0.083
THYN1 (UniProt Q9P016),0.009,-0.028,-0.021,0.044,-0.097,-0.009,-0.015,0.013,-0.036,0.031
SMAP (UniProt O00193),0.043,-0.022,-0.004,0.006,0.033,-0.011,0.005,-0.027,-0.042,0.038
TAOK1 (UniProt Q7L7X3),-0.056,0.025,0.007,-0.023,-0.014,-0.03,0.043,-0.026,0.067,0.078
TAX1BP1 (UniProt Q86VP1),0.011,-0.095,-0.086,0.011,-0.024,0.047,-0.068,0.027,0.092,0.045
TBC1D24 (UniProt Q9ULP9),-0.007,0.049,-0.069,-0.318 (active),-0.15,-0.219,0.098,-0.045,-0.106,0.097
SLC38A9 (UniProt Q8NBW4),-0.022,-0.04,0.02,0.05,0.094,-0.081,-0.017,-0.034,0.038,0.046
STARD3 (UniProt Q14849),-0.097,0.064,0.215,0.218,0.284,0.068,0.119,-0.018,0.022,-0.067
TJP1 (UniProt Q07157),-0.061,0.008,0.024,-0.199,-0.092,-0.037,-0.028,-0.02,-0.025,0.073
SLC27A2 (UniProt O14975),0.044,0.005,0.179,-0.104,-0.106,0.025,0.054,0.073,0.187,-0.001
SRSF10 (UniProt O75494),0.044,-0.1,0.089,-0.079,0.336,0.076,-0.498,-0.173,0.215,-0.089
TFAM (UniProt Q00059),0.034,0.013,-0.025,0.023,0.077,0.003,-0.048,-0.038,0.039,-0.068
STAT5B (UniProt P51692),-0.056,0.109,-0.218,-0.432,-0.443 (active),0.162,0.07,0.08,-0.163,0.308
SMIM20 isoform 2 (UniProt Q8N5G0),-0.011,-0.011,-0.037,-0.001,0.012,-0.102,0.05,0.156,0.017,0.009
SP3 (UniProt Q02447),0.022,-0.018,-0.01,0.093,0,-0.042,-0.044,0.103,-0.041,-0.045
TANK (UniProt Q92844),-0.049,-0.106,0.054,0.337 (active),-0.025,0.082,-0.021,-0.036,-0.016,0.03
TM9SF2 (UniProt Q99805),-0.056,0.008,0.025,-0.072,-0.013,0.041,0.023,0.036,0.009,-0.006
SRFBP1 (UniProt Q8NEF9),0.075,-0.014,0.303,-0.031,0.095,-0.066,-0.163,-0.044,0.177,-0.129
STOM (UniProt P27105),-0.01,0.043,0.039,-0.007,0.039,-0.03,-0.043,0.055,0.031,-0.008
SNRNP27 (UniProt Q8WVK2),-0.015,-0.079,0.087,-0.487 (active),0.045,-0.064,-0.078,0.031,0.032,0.059
TENT5C (UniProt Q5VWP2),-0.055,0.009,0.002,0.02,-0.122,0.005,-0.286,0.028,-0.02,0.014
SRSF7 (UniProt Q16629),0.073,-0.055,0.156,-0.642 (active),0.171,0.044,-0.177,-0.126,0.181,-0.128
SPTBN4 (UniProt Q9H254),-0.036,-0.044,-0.167,0.027,0.017,-0.04,-0.014,0.03,-0.09,0.066
TLK2 isoform 2 (UniProt Q86UE8),-0.051,-0.042,0.006,-0.407 (active),-0.01,0.007,0.046,-0.033,0.01,-0.001
TIAL1 isoform 2 (UniProt Q01085),-0.072,-0.028,-0.023,0.036,-0.021,0.074,0.009,-0.001,0.015,0.013
